# Experimental data taken from PubChem BioAssay (NCATS).
# Records with an inconclusive call do not appear. Active and inactive are the calls of the source. Calls come from the whole dose curve; as a rule, active = well fitted activation curve with a large enough effect; inconclusive = small, poorly fitted or top-dose-only effect; inactive = flat fitted curve, though single readings scatter. Peptide text beside a SMILES is read from it.
# Test: Cellular Toxicity (caspase-3) H-4-II-E (AID 663);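 note: cells exposed to compound for 16 hr before readout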
# Settings: H-4-II-E rat hepatoma, scaled: DMSO 0%, 100 µM tamoxifen 100%; series mostly up to 92.2 µM
# From the text: NIH Chemical Genomics Center [NCGC]
# NIH Molecular Libraries Screening Centers Network [MLSCN]
# National Institutes of Environmental Health Sciences [NIEHS]
# National Toxicology Program [NTP]
# We have developed a 1536-well cell-based assay for quantitative high throughput screening (qHTS) against a number of cell lines to determine in vitro caspase 3/7 of small molecules. This particular assay uses the H-4-II-E cell line which is derived from rat hepatoma.
# NCGC Assay Protocol Summary:
# The Caspase-Glo 3/7 assay (Promega) is a homogeneous method to measure caspase-3 and caspase-7 activities in cultured cells. The quantitation of caspase 3/7 activity is based on the cleavage of a peptide-aminoluciferin substrate. After caspase cleaves the substrate the free aminoluciferin is liberated and serves as the substrate of luciferase, which generates the light. The luminescent signal is proportional to amount of caspase 3/7 activity present.
# Using the Caspase-Glo 3/7 assay, the amount of caspase 3/7 activity was measured in the H-4-II-E cell line with complete culture medium following compound treatment for 16 hours. The assay was performed in opaque white 1536-well plates. In the screen, tamoxifen and doxorubicin were used as positive controls. Library compounds were measured for their ability to cause the activation of caspase 3/7 in the cell line, as reflected by an increase in luminescence signal, in a concentration-dependent manner. Data were normalized to the controls for basal activity (DMSO only) and 100% stimulation (100 uM tamoxifen). AC50 values were determined from concentration-response data modeled with the standard Hill equation.
# qHTS protocol for caspase 3/7 assay in H-4-II-E cells
# [Step] [Parameter] [Value] [Description]
# 1. Reagent; 5 uL; 1500 H-4-II-E cells/well
# 2. Time; 5 hr; 37 °C incubation
# 4. Controls; 23 nL; Tamoxifen 0.23 uM to 100 uM & Doxorubicin 7.0 pM to 100 uM
# 5. Time; 16 hr; 37 °C incubation
# 6. Reagent; 5 uL; Caspase-Glo 3/7 reagent
# 7. Time; 20 min; Room Temperature
# 8. Detection; Luminescence; Viewlux plate reader
# Keywords: caspase 3/7, apoptosis, H-4-II-E cell line, luminescence, NTPHTS, NTPHTS_NCGC, NIEHS, EPA, DSSTox, MLSMR, MLSCN, NIH Roadmap, qHTS, NCGC
row,Compound,outcome
1,CN(C)c1ccc2nc3ccc(=[N+](C)C)cc-3sc2c1,inactive
2,Nc1ccc(S(N)(=O)=O)cc1,inactive
3,Cc1ccc(C)c(OCCCC(C)(C)C(=O)O)c1,inactive
4,Cc1cc(O)c2c(c1)C(=O)c1cc(O)cc(O)c1C2=O,inactive
5,CS(=O)(=O)OCCCCOS(C)(=O)=O,inactive
6,COC(=O)[C@H](Cc1ccccc1)NC(=O)[C@@H](N)CC(=O)O (H-Asp-Phe-OMe),inactive
7,CCc1nc(N)nc(N)c1-c1ccc(Cl)cc1,inactive
8,c1ccc2[nH]c(-c3cscn3)nc2c1,inactive
9,CC(=O)Nc1ccc(O)cc1,inactive
10,CCCCC(CC)COC(=O)C(C#N)=C(c1ccccc1)c1ccccc1 (configuration not stated),inactive
11,COc1c2occc2cc2ccc(=O)oc12,inactive
12,CCCc1cc(=O)[nH]c(=S)[nH]1,inactive
